# Rows were chosen to be rich in hits. Some 2.1% of all compounds tested hit in one or more screens of this group.
# EBV LMP1 NFkB: EBV LMP1-driven NF-kappaB luciferase reporter inhibitors, primary screen, cell-based, luminescence, single point; AID 504558, 2011; LMP1-induced NF-kappaB luciferase reporter cells; inhibition, % at 12.5 µM; hit rate 0.69% among 350,000; in the data active = inhibition above about 41%; inconclusive = no clear call, values can overlap the other calls;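 also: 0% = neutral control wells and 100% = reference inhibitor control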
# PAX8 reporter: inhibitors of PAX8-driven TPO luciferase reporter, primary screen, RMG-I cells, single concentration | SteadyGlo, 24 h | inhibition, % at 12.6 µM | hit rate 1.2% among 360,000 | AID 652154, 2013;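 active = mean replicate inhibition at least 60% with every replicate also reaching 60%; inconclusive = only one of the two criteria is met; inactive = mean below 60% and not all replicates reaching 60%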;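 also: luciferase light reporting Pax8 driven TPO promoter activity; plate controls were median of neutral control wells for no effect and mitoxantrone controls for full effect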
# aSyn UTR inh: MLPCN primary screen, SNCA 5' untranslated region; alpha-synuclein 5'UTR reporter, inhibitor activity; inhibition, % (tested at 7.5 µM); hit rate 0.82% among 300,000; AID 1813, 2009; in the data active = inhibition above about 60%; inconclusive = no clear call, values can overlap the other calls;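 also: H4 neuroglioblastoma cells stably carrying SNCA 5'UTR luciferase fusion; 0% = DMSO wells and 100% = positive control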
# Shn3 3UTR inh: reduction of Shn3 3'UTR firefly luciferase signal, primary screen, Schnurri-3 inhibitor project, cell-based, Clone20 osteoblasts, set 2. Clone20 osteoblast Shn3 3'UTR firefly luciferase, 24 h. inhibition, % at 12.5 µM. hit rate 0.52% among 360,000. AID 588674, 2011;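 active = mean inhibition of at least 75% with every replicate also reaching 75%; inconclusive = mean inhibition at least 75% but some replicate below; inactive = mean inhibition below 75%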;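 also: 0% = median of neutral control wells and 100% = pilot-screen positive control compound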
# TRPM1 prom inh: inhibitors of MITF-dependent TRPM1 promoter reporter, primary screen, cell-based, SK-MEL-5, single point, luciferase; inhibition, % at 12.5 µM; hit rate 0.83% among 330,000; AID 488899, 2010; SK-MEL-5 TRPM1 promoter luciferase, 24 h;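 active = mean inhibition across replicates of 60% or more, whatever share of single replicates reaches that level; inconclusive = some that reach 60%, reason not given; inactive = mean inhibition across replicates below 60%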
# Starred values were filed as active, the others as inactive; ? = inconclusive; / = no result given; ! = not active in a repeat.
SMILES,EBV LMP1 NFkB,PAX8 reporter,aSyn UTR inh,Shn3 3UTR inh,TRPM1 prom inh
CS(=O)(=O)N1[C@H](C#N)[C@H](c2ccc(C#CC3CCCC3)cc2)[C@@H]1CO,/,-2,/,/,/
COc1ccc(C(=O)/C=C/C(=O)N(CC(=O)NCCC(C)C)Cc2cccs2)c(O)c1,16,0,?,98*,84*
CN1C(=O)c2cccc(NCCCN3C(=O)c4ccccc4C3=O)c2C1=O,-12,/,16,-7,-2
CN(C)CCCNc1cc(-c2ccccc2)nc2cc(-c3cccc(F)c3)nn12,-19,8,-62,-37,63*
CN1C(=O)[C@H]2[C@@H](/C=C/c3ccccc3)N3C(=O)CN(Cc4ccccc4)C(=O)[C@@]3(C)[C@H]2C1=O,0,6,20,3,1
O=S(=O)(Nc1cc(C(F)(F)F)ccc1N1CCOCC1)c1ccccc1,-4,-7,-5,8,6
O=C1/C(=C/c2cccc(Br)c2)SC(=S)N1CCC(=O)N(CCO)c1ccccc1,-2,90*,-1,-16,-16
O=C(O)c1ccc(OCc2cn3ccccc3n2)cc1,-14,6,-34,-35,7
CCOc1ccc(NC(=O)CCC(=O)NNC(=O)c2cccc([N+](=O)[O-])c2)cc1,1,11,/,-12,-4
Cc1oc(-c2ccc(Cl)cc2)nc1CN1CCC(C(=O)NCCCN2CCCC(C)C2)CC1 (stereo not drawn),-36,?,17,-16,96*
CC(c1nccs1)N(C)C(=O)CCc1nnc(-c2ccc(-c3ccccc3)cc2)o1 (stereo not drawn),14,-37,19,4,0
O=C(Nc1ccc([N+](=O)[O-])cn1)c1cc(-c2cccc(Cl)c2)nc2ccccc12,0,3,-1,0,-2
CC1CC2(C)Oc3ccccc3CC2C(C)C1CNCCCN(C)C (stereo not drawn),-32,48,106*,13,97*
O=C(c1ccccc1)c1c[nH]cc1-c1ccccc1,-2,-11,10,0,-21
O=C(CN1C(=O)S/C(=C\c2ccccc2F)C1=O)NC1CCS(=O)(=O)C1 (stereo not drawn),-5,14,-11,-11,-12
Cc1cc2cc(CN(CC3CCCO3)C(=S)Nc3ccccc3)c(=O)[nH]c2cc1C (stereo not drawn),3,7,-1,90*,8
CC/C(=N\NC(=O)c1c(C)nc2ccccn12)c1ccccc1,5,-39,-12,4,-2
COc1cc2c3nnc(-c4ccc(F)cc4)c-3cn(Cc3ccccc3F)c2cc1OC,-10,54,/,24,92*
Cn1c(N)c(C(=O)COC(=O)c2cc3ccccc3cc2O)c(=O)n(C)c1=O,3,1,/,-11,-1
CC(C)COc1ccc(CN=C(N)N=C(N)N)cc1Cl,10,26,5,-7,-2
COc1ccc(OCc2n(CC(=O)OC3CC(C)CCC3C(C)C)c3ccccc3[n+]2C)cc1 (stereo not drawn),2,99*,30,-3,82*
Cc1ccc(S(=O)(=O)Nc2ccc3c(c2)C(=O)N([C@H](C)CO)C[C@H](C)[C@H](CN(C)C(=O)C2CCCCC2)OCCCC[C@H](C)O3)cc1,/,17,/,/,/
CN(C)CCCNC(=O)C[C@@H]1CC[C@@H]2[C@H](COC[C@@H](O)CN2S(=O)(=O)c2ccc(F)cc2)O1,/,-3,/,/,/
CC[C@H]1CC2CN3CCc4c([nH]c5c([C@H]6C[C@H]7[C@H](CC)CN(C)[C@@H](Cc8c6[nH]c6ccccc86)[C@H]7C(=O)OC)c(OC)ccc45)C(C(=O)OC)(C2)C13,/,/,-13,/,/
CN=C1S/C(=C\c2ccc(O)c(Br)c2)C(=O)N1C,45*,23,-7,-8,3
SMILES,EBV LMP1 NFkB,PAX8 reporter,aSyn UTR inh,Shn3 3UTR inh,TRPM1 prom inh
COc1cc(C(=O)NC2CCCc3c2cnn3-c2ccccc2F)cc(OC)c1OC (stereo not drawn),18,29,17,89*,27
CCCCn1c(N)c(N(CCOC)C(=O)COC(=O)CNC(=O)c2ccc(Cl)c(Cl)c2)c(=O)[nH]c1=O,0,-5,/,-17,6
COc1ccc(-c2cc3nc(-c4ccccc4)cc(N4CCCC(O)C4)n3n2)cc1 (stereo not drawn),62*,10,-22,5,-14
CCc1ccc(-c2nc(C(N)=O)c3[nH]c(=O)n(-c4ccccc4OC)c3n2)cc1,4,3,82*,0,12
Oc1ccc(CNc2ccc(F)cc2)c2cccnc12,-9,/,76*,-6,15
COc1ccccc1C#Cc1ccc([C@H]2[C@H](C#N)N(C(=O)C3CC3)[C@H]2CO)cc1,/,91*,/,/,/
Cn1cncc1C#Cc1c(C=O)[nH]c2ccccc12,6,40,/,8,62*
COc1ccccc1-c1nnc2n1N=C(c1ccc(O)c(O)c1)CS2,-2,/,97*,13,42
O=C(COc1ccc(Br)cc1CNC1CCCCC1)NCCc1ccccc1,3,-6,-27,-4,-20
CC1CCCCC1NC(=O)CN1CCN(Cc2ccccc2Cl)C1=O (stereo not drawn),-2,-2,28,2,0
Cc1nc2ccccc2nc(C)c1=NOCc1cccc(F)c1,-26,19,43,8,7
Nc1ccc(-c2nc3ccc(N)cc3s2)cc1,12,40,-37,-1,-2
COC(=O)c1ccccc1NC(=S)N(Cc1ccc2c(c1)OCO2)Cc1cc2cc(OC)ccc2[nH]c1=O,7,31,0,89*,1
C[C@H]1CCCCO[C@H](CN(C)C)[C@@H](C)CN([C@@H](C)CO)C(=O)c2cc(NC(=O)Nc3ccc(C(F)(F)F)cc3)ccc2O1,/,33,/,/,/
Cc1cccc(Cn2cnc3c(nnn3Cc3ccc(Cl)cc3)c2=O)c1,4,/,-17,14,1
O=C1CN(S(=O)(=O)Cc2ccccc2)C[C@@H]2[C@@H](c3ccc(C#Cc4ccc(F)cc4)cc3)[C@@H](CO)N12,/,106*,/,/,/
Cc1cc(=O)oc2c3c(cc(OCC(=O)Nc4ccc(CCO)cc4)c12)OC(C)(C)CC3,-7,/,13,91*,-8
CC1CCN(CCOc2ccc(C(=O)c3ccccc3)cc2)CC1,80*,7,-1,14,3
Cc1cccc(CCN(C(=O)Cc2cccs2)C(C(=O)NC2CCCCC2)c2cccnc2)c1 (stereo not drawn),1,-1,-5,-1,2
O=C(/C=C/c1ccccc1)NC(NC(=S)Nc1cccc(Cl)c1)C(Cl)(Cl)Cl (stereo not drawn),56*,/,-4,65,20
C[C@@H]1CN([C@H](C)CO)C(=O)c2cc(NC(=O)Cc3ccccc3)ccc2O[C@@H](C)CCCCO[C@H]1CN(C)Cc1ccc(C(F)(F)F)cc1,/,80*,/,/,/
O=C(c1ccccc1)c1ccc[nH]1,7,-28,/,1,-8
CCOc1ccc(/C=C2\SC(=S)N(CCCC(=O)NCCCN3CCOCC3)C2=O)cc1,55*,50,84*,71,57
CC(C)Cn1c(SC(C)C(=O)Nc2ccc3c(c2)OCCO3)nc2ccccc2c1=O (stereo not drawn),16,/,30,10,10
CCCCCC(=O)N1C[C@@H](O)[C@H](n2cc(-c3ccc(F)cc3)nn2)C[C@@H]1c1ccc(Cl)cc1,-16,33,/,21,/
O=C(Nc1ccc(CN2CCCCC2)cc1)c1ccc(Br)o1,-6,/,-76,-30,-39
O=C(Nc1ccc2oc(=O)ccc2c1)c1ccc(-c2cccc([N+](=O)[O-])c2)o1,/,57,92*,13,/
COc1ccc(CN2C(=O)c3cccnc3C2=O)cc1S(=O)(=O)N1CCOc2ccccc21,11,4,4,-30,15
O=C(CCCN1C(=O)/C(=C\c2ccccc2)SC1=S)Nc1ccc(C(=O)O)cc1,0,17,22,15,6

# Screening data: PubChem, Broad Institute
